Measurements published in PubChem BioAssay AID651703 (Broad Institute, 2012).
Among all 1,200 compounds or so, about 970 (81%) were called active. How the calls were made is not given here. The set was probably picked from earlier hits. These entries were drawn from the full list. Entries with a potency or affinity are not part of this list.

molecular target: Transforming acidic coiled-coil-containing protein 3 (Homo sapiens) (UniProt Q9Y6A5); assay: inhibition of ARNT PAS-B/TACC3 complex formation – biochemical, AlphaScreen, cherry-picked samples, confirmation (AID 651703); details: AlphaScreen His-ARNT PAS-B / GST-TACC3 binding, luminescence; series mostly up to 68 µM;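 further: TACC3 partner is the GST-tagged E629A mutant dimer; hits lower the signal meaning they disrupt ARNT binding to TACC3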

outcome, inactive:
Clc1ccc(SCc2cc(N3CCOCC3)nc(-c3ccccn3)n2)cc1
CCOc1cc(/C=N/Nc2ncc(C)c(=O)[nH]2)ccc1O
O=C1C2CCCCN2C(=O)N1CCCCN1CCN(c2cccc(Br)c2)CC1 (stereo unspecified)
O=C(CCC(=O)c1cccs1)OCc1nnc(-c2ccccc2)o1
CCc1c(C)nc(Nc2nc(C)c3ccc(OC)cc3n2)[nH]c1=O
CCN(C(=O)CSc1nccn1C)c1cccc2ccccc12
COc1cc2c(cc1OC)C(Cc1ccccc1[N+](=O)[O-])=NCC2
O=C(Nc1nnc(-c2ccccc2)s1)c1cc(-c2ccccc2)on1
CCSc1nnc(NC(=O)C2CCCCC2C(=O)O)s1 (stereo unspecified)
C[C@@H]1CN([C@@H](C)CO)C(=O)c2cc(NC(=O)C3CC3)ccc2O[C@H]1CN(C)C(=O)Nc1ccc(F)cc1
C[C@@H]1CN([C@H](C)CO)C(=O)Cc2cc(NC(=O)Nc3cccc4ccccc34)ccc2O[C@@H]1CN(C)Cc1ccc(C(=O)O)cc1
CC(C)NC(=O)Nc1cccc2c1O[C@H](CN(C)C(=O)Nc1ccc(C(F)(F)F)cc1)[C@@H](C)CN([C@@H](C)CO)C2=O
C[C@H](CO)N1C[C@H](C)[C@@H](CN(C)C(=O)Nc2ccc3c(c2)OCO3)Oc2ccc(NC(=O)CCN3CCOCC3)cc2CC1=O
C[C@H]1CN([C@@H](C)CO)C(=O)Cc2cc(NC(=O)Nc3cccc4ccccc34)ccc2O[C@H]1CN(C)CC1CCCCC1
COCCCN=Cc1c(-c2ccccc2)[nH]n(-c2nc3ccccc3s2)c1=O
COc1ccc(-c2[nH]ncc2/C=N\NC(=O)c2cccs2)cc1OC
CCOc1ccc(Cl)cc1C(c1c(C)[nH][nH]c1=O)c1c(C)[nH][nH]c1=O
C#CCOc1ccc(OC)cc1C(c1c(C)[nH][nH]c1=O)c1c(C)[nH][nH]c1=O
CCCN(C)C[C@@H]1Oc2ncc(C#CCC(C)C)cc2C(=O)N([C@@H](C)CO)C[C@H]1C
O=C(O)c1ccccc1-c1ccccc1C(=O)Nc1ccc2c(c1)[nH]c(=O)c1ccccc12
O=C(Nc1nc2ccccc2s1)c1cc(-c2ccccc2)on1
Cc1onc(-c2c(Cl)cccc2Cl)c1C(=O)Nc1ccc(N2CCOCC2)cc1
Cc1ccc(C(=O)Oc2ccc(/C=C3\C(=N)N4N=C(N5CCOCC5)SC4=NC3=O)cc2)cc1
O=C1CCN(Cc2ccccc2)C=C1c1ccc(C(F)(F)F)cc1
Cc1cccc(Oc2nc(-c3ccccn3)nc3ccccc23)c1
Nc1cc2cccnc2cc1Cl
O=C(C[C@H]1C=C[C@@H](NC(=O)Nc2ccc3c(c2)OCO3)[C@H](CO)O1)NCc1ccc(Cl)cc1
N#CC1=C(N)Oc2n[nH]c(-c3ccccn3)c2C1c1c(F)cccc1Cl (stereo unspecified)
CCN(CC)C(=O)[C@H]1C[C@H](CC(=O)NCc2ccc(OC)c(OC)c2)C(=O)N2CCc3c([nH]c4ccc(Cl)cc34)[C@]12C
CN1CCN(S(=O)(=O)c2cccc(C(=O)Nc3sccc3C(N)=O)c2)CC1
O=C(NCC1CCCCC1)c1cc(-c2ccccc2)on1
COC(=O)c1sc(N)c(C(=O)OC)c1Cn1ncc(Cl)c(Cl)c1=O
Cc1ccccc1CNC(=O)c1cc(-c2ccccc2)on1
CC1=NN(c2ccccc2C)C(=O)C1
COc1cc(NC(=O)C(=O)Nc2ccc3nc4n(c(=O)c3c2)CCCCC4)cc(OC)c1OC
O=C(C[C@H]1C[C@H]2c3cc(NC(=O)NC4CCCCC4)ccc3O[C@H]2[C@H](CO)O1)NCc1ccccc1
CN(C)c1ccc2c(c1)[C@@H]1C[C@@H](CC(=O)N3CCOCC3)O[C@@H](CO)[C@@H]1O2
Clc1nssc1=Nc1nncs1
COCCNC(=O)C[C@@H]1C[C@H]2c3cc(NC(=O)C4CCOCC4)ccc3O[C@H]2[C@H](CO)O1
COc1ccccc1OCc1nc(C#N)c(NCCCn2ccnc2)o1
Cc1coc2c(C)c3oc(=O)c(CCC(=O)N[C@@H](C)C(=O)N[C@@H](Cc4ccccc4)C(=O)O)c(C)c3cc12
Cc1c(CCC(=O)O)c(=O)oc2c(C)c3occ(-c4ccc(Cl)cc4)c3cc12
Cc1c(CC(=O)NCCCCCC(=O)O)c(=O)oc2cc3occ(-c4ccccc4)c3cc12
COc1ccc(N(C(C)=O)c2nc3ccccc3[nH]2)cc1
Cc1cc(C)n(S(=O)(=O)c2ccc(Cl)cc2)n1
O=C(CCc1ccccc1)Nc1nnc(-c2ccccn2)o1
CC(=O)Nc1ccc2nc3ccccc3nc2c1
Cc1ccc(NC(=O)c2cc(-c3ccccc3)on2)cn1
Cc1ccc(C2CCN(C(=S)Nc3cccc(C)c3)C2)cc1 (stereo unspecified)
CO[C@H]1CN(C)C(=O)c2cc(NC(=O)NC3CCCCC3)ccc2OC[C@H](C)N(CC2CC2)C[C@@H]1C
CO[C@@H]1CN(C)C(=O)c2cc(NC(=O)c3ccccc3)ccc2OC[C@@H](C)N(C(=O)C2CC2)C[C@H]1C
CCCNC(=O)Nc1ccc2c(c1)OC[C@H](C)N(C(=O)c1ccccc1F)C[C@@H](C)[C@@H](OC)CN(C)C2=O
Cc1cccc(NC(=O)c2cc(-c3ccccc3)on2)n1
O=C(Nc1ccc2ccccc2n1)c1cc(-c2ccccc2)on1
CN1/C(=N\O)c2cccc3cccc1c23
O=C(C[C@@H]1C[C@@H]2c3cc(NC(=O)C4CCOCC4)ccc3O[C@@H]2[C@H](CO)O1)NCc1cccnc1
CC(C)NC(=O)N1[C@H](CO)[C@@H]2c3ccccc3NC[C@@H]21
O=C(Nc1ncc(-c2ccccc2)o1)c1cc(-c2ccccc2)on1
COC(=O)C[C@@H]1C[C@H]2c3cc(N(C)C)ccc3O[C@H]2[C@@H](CO)O1
COc1ccc(OC)c(NC(=O)COC(=O)Cn2nnc(-c3ccccc3)n2)c1
COC(=O)c1[nH]c2cc(OC)c(OC)cc2c1NC(=O)Oc1ccccc1
C[C@H](CO)N1C[C@H](C)[C@H](CN(C)C(=O)Nc2cccc3ccccc23)OCCCC[C@H](C)Oc2ccc(NC(=O)CCCN(C)C)cc2C1=O
C[C@@H]1CN([C@@H](C)CO)C(=O)c2cc(NC(=O)C3CCCCC3)ccc2O[C@@H](C)CCCCO[C@@H]1CN(C)C(=O)NC1CCCCC1
CC(C)NC(=O)Nc1ccc2c(c1)C(=O)N([C@H](C)CO)C[C@@H](C)[C@@H](CN(C)C(=O)Nc1ccccc1)OCCCC[C@@H](C)O2
CC(C)NC(=O)N(C)C[C@H]1OCCCC[C@H](C)Oc2ccc(NC(=O)Cc3ccccc3)cc2C(=O)N([C@H](C)CO)C[C@H]1C
C[C@@H]1CN([C@@H](C)CO)C(=O)c2cc(NC(=O)CCCN(C)C)ccc2O[C@@H](C)CCCCO[C@H]1CN(C)C(=O)Nc1cccc2ccccc12
CC(C)NC(=O)Nc1ccc2c(c1)C(=O)N([C@@H](C)CO)C[C@H](C)[C@@H](CN(C)C)OCCCC[C@H](C)O2
O=C(c1cc(-c2ccccc2)on1)N1CCC(N2CCCC2)CC1
O=C(Nc1nc(-c2ccccc2)cs1)c1cc(-c2ccccc2)on1
COc1ccc(-c2cnc3c(c2)C(=O)N([C@@H](C)CO)C[C@H](C)[C@@H](CN(C)Cc2cccnc2)O3)cc1
CNC[C@@H]1Oc2c(NS(=O)(=O)c3cccs3)cccc2C(=O)N([C@@H](C)CO)C[C@H]1C
C[C@@H]1CN([C@H](C)CO)C(=O)c2cccc(NC(=O)c3ccncc3)c2O[C@@H]1CN(C)Cc1ccc(-c2ccccc2)cc1
C[C@@H]1CN([C@H](C)CO)C(=O)c2cc(NS(C)(=O)=O)ccc2O[C@@H]1CN(C)S(=O)(=O)c1ccc(F)cc1
COc1ccc(S(=O)(=O)Nc2ccc3c(c2)C(=O)N([C@H](C)CO)C[C@H](C)[C@H](CN(C)S(=O)(=O)c2ccc(C)cc2)O3)cc1
O=C(CN1CCCCCC1)Nc1ccccc1[N+](=O)[O-]
Cc1nnc(NC(=O)CSc2nnc(CNC(=O)c3ccc(S(=O)(=O)N(C)C)cc3)o2)s1
CCN(CC(=O)NCc1cccs1)CC(=O)Nc1cccc(S(N)(=O)=O)c1
Cc1c(CC(=O)NCC(=O)NCC(=O)O)c(=O)oc2cc3oc4c(c3cc12)CCCC4
Cc1cc(F)ccc1NS(=O)(=O)c1cccc2nsnc12
CC(=O)NC1=NC(=O)/C(=C/c2cn(C(C)=O)nc2-c2ccccc2)S1
Cc1ccc(-c2nc(C)sc2CC(=O)NCc2ccco2)cc1
Cc1cc(=O)n(-c2ccc(O)cc2)[nH]1
O=C(NCC1CCCO1)c1onc(CSc2ccc(F)cc2)c1C(=O)O (stereo unspecified)
Cc1cc(C)c(S(=O)(=O)N2CCCC2=O)c(C)c1N(C)S(C)(=O)=O
O=C(C[C@H]1C=C[C@@H](NC(=O)C2CC2)[C@@H](CO)O1)Nc1nccs1
Cc1[nH]n2c(=O)c3c(nc2c1-c1ccccc1)CCC3
COc1cc(/C=C2\S/C(=N/S(=O)(=O)c3ccccc3)NC2=O)c([N+](=O)[O-])cc1OC
COc1ccc(Cc2nnc(N/N=C(\C)c3ccccc3)[nH]c2=O)cc1OC
O=C(CSc1nnc(-c2ccccn2)o1)Nc1ccccc1C(F)(F)F
CN1CCN(C(=O)c2cc(-c3ccccc3)on2)CC1
O=C(c1cc(-c2ccccc2)on1)N1CCc2cccnc21
